Only some compounds are listed: those with a hit (about 2.2% of all), similar ones and a draw of the others.
KLF5 inhibitor – inhibitors of KLF5 expression; DLD-1 KLF5 promoter-luciferase reporter, luminescence; inhibition, % at 5 µM; hit rate 0.23% among 290,000;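 active = inhibition above a per-plate limit of that plate's mean compound inhibition plus 3 SD, cut at about 60% in these data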;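 also: higher means less KLF5 promoter-driven luciferase light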
Ba/F3 V617F tox – lowers viability of Ba/F3 cells expressing EpoR and JAK2V617F; ATP luminescence; inhibition, % at 5.6 µM; AID 1446; hit rate 1.1% among 220,000;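 active = inhibition above the campaign mean plus 3 SD over all tested compounds, cut at about 24% in these data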;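 also: cytokine-independent growth of Ba/F3 cells driven by EpoR plus mutant JAK2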
IEC-6 cytotox – IEC-6 cytotoxicity, counter-screen for KLF5 inhibitors. inhibition, % at 5 µM. hit rate 0.78% among 290,000. AID 1825. luminescence viability; in the data active = inhibition above about 22%
APP transl inh – APP translation inhibition; SH-SY5Y APP 5'UTR-luciferase reporter, luminescence; inhibition, % at 2 µM; hit rate 0.82% among 190,000; AID 1285;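 active = inhibition above a set limit, derived from the sample mean plus 3 SD, cut at about 45% in these data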
BaF3 parental – parental Ba/F3 viability inhibition as JAK2V617F counter-screen; CellTiter-Glo ATP luminescence; inhibition, % at 5.6 µM; hit rate 1.1% among 220,000;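 active = inhibition above a per-campaign cutoff, the mean inhibition of all tested compounds plus 3 SD, cut at about 27% in these data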
aSyn 5UTR inh – MLPCN primary screen, SNCA 5' untranslated region; hit rate 0.82% among 300,000; alpha-synuclein 5'UTR reporter, inhibitor activity; inhibition, % (tested at 7.5 µM); AID 1813; in the data active = inhibition above about 60%;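 also: H4 neuroglioblastoma cells stably carrying SNCA 5'UTR luciferase fusion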
Large screens that a line does not name were inactive.

CC(=O)Nc1cccc(NC(=S)Nc2cccc(Cl)c2C)c1	BaF3 parental 89.6
COc1cccc(NC(=S)N2CCN(C)CC2)c1	none (no result: Ba/F3 V617F tox, APP transl inh, BaF3 parental)
Cc1cccc(NS(=O)(=O)Cc2ccccc2)n1	APP transl inh 75
CN1CCN(c2ccc([N+](=O)[O-])cc2C(=O)c2ccccc2)CC1	none
Cc1ccc(-c2cc(N)n[nH]2)cc1	none
COc1ccc(OC)c(CCNC(=O)CCn2nc(C)c3c(C)n(-c4ccccc4)nc3c2=O)c1	none (no result: Ba/F3 V617F tox, APP transl inh, BaF3 parental)
C/C(=N\S(=O)(=O)c1ccc(C)cc1)N1CCCCC1	BaF3 parental 79.8
Nn1cnnc1N/N=C/c1ccc(F)cc1	none (no result: Ba/F3 V617F tox, APP transl inh, BaF3 parental)
COC(=O)c1cc(-c2ccc(NC(C)=O)cc2)nc2ccccc12	none
CC(C)N(Cc1cc2ccccc2[nH]c1=O)C(=O)C1CCCCC1	BaF3 parental 28
CCN1CCN(C(=S)Nc2ccc(Cl)cc2)CC1	Ba/F3 V617F tox 24.6, BaF3 parental 35.1
CCOc1ccccc1CN1CCN(C/C=C/c2ccc(OC)cc2)CC1CCO (stereo unspecified)	BaF3 parental 43
Cc1cnc(NC(=O)CCCc2nc3ccccc3s2)s1	none
O=C1c2cccc3c([N+](=O)[O-])ccc(c23)C(=O)N1Cc1cccnc1	Ba/F3 V617F tox 41.6, APP transl inh 82.4, BaF3 parental 36.6
O=C(CSc1ccccc1)N1CCCC(Nc2ccccc2)C1 (stereo unspecified)	none (no result: Ba/F3 V617F tox, APP transl inh, BaF3 parental)
COc1ccc(NC(=O)c2oc3ccccc3c2NC(=O)c2ccco2)c(OC)c1	none
O=C(N/N=C\c1ccc(Cl)s1)C1COc2ccccc2O1 (stereo unspecified)	none (no result: APP transl inh)
CCN(CC)S(=O)(=O)c1cccc(C(=O)N/N=C/c2cc(OC)c(O)c(OC)c2)c1	none
COc1ccc(S(=O)(=O)N2c3cc(Cl)ccc3Oc3nc4ccccc4nc32)cc1	aSyn 5UTR inh 100
O=C(Cn1nnc(-c2ccc(Cl)cc2)n1)NC1CC2CCC1C2 (stereo unspecified)	BaF3 parental 94
COc1ccc(CCNC(=O)C(=O)NCC2OCCN2C(=O)c2ccc(Cl)cc2)cc1 (stereo unspecified)	none (no result: Ba/F3 V617F tox, APP transl inh, BaF3 parental)
CC(=O)NNC(=S)Nc1cc(S(=O)(=O)N(C)C)ccc1C	none
NC(=S)N=Nc1c(O)[nH]c2ccccc12	none
CCc1nnc(N/N=C/c2cccs2)n1N	IEC-6 cytotox 94
O=C(O)c1ccc2c(c1)N(Cc1ccccc1)C(=O)c1ccccc1S2	none (no result: APP transl inh)
CCCc1sc(N/N=C/c2ccccn2)nc1-c1ccc(Br)cc1	aSyn 5UTR inh 81.8
CCOc1ccc(NCc2nnc(SCc3ccc(Cl)cc3)n2-c2ccccc2)cc1	none
Cn1c(=N)n(CC(=O)c2ccc(Cl)c(Cl)c2)c2ccccc21	aSyn 5UTR inh 81 (no result: Ba/F3 V617F tox, APP transl inh, BaF3 parental)
CC1=C/C(=N\OS(=O)(=O)c2ccccc2)C(C(C)C)=CC1=O	Ba/F3 V617F tox 86, APP transl inh 96, BaF3 parental 78 (no result: aSyn 5UTR inh)
CN(c1ccccc1)c1ccc(/C=C/[N+](=O)[O-])cc1	APP transl inh 54
CCc1ccc(CCC(=O)Nc2ncc(Cc3ccccc3Cl)s2)o1	APP transl inh 71
CCN(CC)c1ccc(S(=O)(=O)N2CCOCC2)cc1NC(=O)CN1CCc2ccccc2C1	none
Nc1nc(C(=O)N2CCOCC2)nn1S(=O)(=O)c1ccc(Cl)cc1	none
Cc1ccc(-c2csc3ncnc(N4CCN(Cc5ccccc5)CC4)c23)cc1	none (no result: Ba/F3 V617F tox, APP transl inh, BaF3 parental)
COc1ccc(C(=O)CSc2nc3ncccc3[nH]2)cc1OC	none (no result: APP transl inh)
O=C(Nc1ccc(Br)cc1)C1CCN(C(=O)c2ccco2)CC1	none (no result: Ba/F3 V617F tox, APP transl inh, BaF3 parental)
O=C(NC(CSCc1ccccc1)C(=O)N/N=C/c1ccc(O)cc1O)c1ccc([N+](=O)[O-])cc1 (stereo unspecified)	APP transl inh 50, aSyn 5UTR inh 84
COc1ccc(-c2cn(-c3ccc(Cl)cc3)c3[n+]2CCCCC3)cc1	Ba/F3 V617F tox 71, BaF3 parental 68 (no result: APP transl inh)
O=C(Cn1ccc([N+](=O)[O-])n1)N1CCCCC1	BaF3 parental 43
Cc1ccc2c(c1)C=CC(C#N)N2C(=O)c1ccccc1 (stereo unspecified)	Ba/F3 V617F tox 78, IEC-6 cytotox 40, APP transl inh 94, BaF3 parental 36
CCc1ccc(-c2cc(C(=O)Nn3cnnc3)c3ccccc3n2)cc1	aSyn 5UTR inh 73.9
Nc1c(Cl)c(Cl)nc(C(=O)OCC(=O)N2CCCC2=O)c1Cl	none (no result: KLF5 inhibitor, Ba/F3 V617F tox, IEC-6 cytotox, APP transl inh, BaF3 parental)
CCCN(C(=O)Cn1nc(C)c([N+](=O)[O-])c1C)c1c(N)n(Cc2ccccc2)c(=O)[nH]c1=O	none (no result: KLF5 inhibitor, Ba/F3 V617F tox, IEC-6 cytotox, APP transl inh, BaF3 parental)
